From PubChem BioAssay AID434958 (Southern Research Specialized Biocontainment Screening …, 2010)
The campaign covered roughly 1,200 compounds. About 400 (33%) were called active. The rule behind the calls is not given here. The list is a sample of the results. Results with a measured potency or affinity are listed apart.

Experiment: mammalian cell cytotoxicity, dose response, cytotoxicity control (AID 434958);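 note: cells exposed to compound for 72 hours before readout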
Settings: cytotoxicity counter-screen; series mostly up to 40 µM

Compound	outcome
CCOC(=O)CNC(=O)CSc1ncnc2c1cnn2Cc1ccccc1	inactive
Cc1cc(C)n(-c2nc3ccccc3c(=O)n2OCC(=O)N(C)C)n1	inactive
CC1CCN(C(=S)NC(=O)c2ccccc2)CC1	inactive
CCc1cc2c(=O)nc3n(c2s1)Cc1ccccc1/C3=C(/O)c1ccc(F)cc1	inactive
CCC(CC)c1nnc(NC(=O)c2cc(-c3ccccc3)nc3ccccc23)s1	inactive
CCCSc1nnc(NC(=O)c2sc3nc(-c4cccs4)ccc3c2N)s1	inactive
COc1cc(OC)c(OC)cc1/C=C1\CCC(C2CCCC2)C1=O (stereo unspecified)	inactive
O=C(NCc1ccc2c(c1)OCO2)C(=O)NC1CCCCC1	inactive
CCCCn1nc2cc(C(=O)NCC34CC5CC(CC(C5)C3)C4)ccc2c1OCC	inactive
O=C(CSc1nnc(-c2ccncc2)o1)c1cccc([N+](=O)[O-])c1	inactive
O=C(OCC(=O)c1c[nH]c2ccccc12)c1cccc([N+](=O)[O-])c1	inactive
O=C(Cn1nnc2c(cnn2-c2ccccc2)c1=O)N1CCN(c2ccccc2F)CC1	inactive
CCOC(=O)c1nn(-c2ccc(Cl)cc2)cc1O	inactive
CCN(CCNC(=O)Nc1ccc(Cl)cc1)c1ccccc1	inactive
S=c1nccc(-c2ccc3c(c2)CCO3)[nH]1	inactive
CC(=O)Nc1scc(C)c1-c1nc2ccccc2s1	inactive
Cc1ccc(C(=O)Nc2nc3ccccc3s2)s1	inactive
O=C1S/C(=C\C=C\c2ccco2)C(=O)N1c1ccccc1	inactive
O=C1CS/C(=N/N=C2C3CC4CC(C3)CC2C4)N1	inactive

Compound	outcome
NC(=S)N/N=C/c1ccc(/C=N/NC(N)=S)cc1	inactive
CCOC(OCC)c1cn(Cc2ccc3c(c2)C(=O)c2ccccc2C3=O)nn1	inactive
S=C(Nc1ccccc1)Nc1ccc(Cl)cn1	inactive
c1ccc(CSc2nnc(-c3ccco3)o2)cc1	inactive
O=C(Cn1c(=O)n(CCCC(=O)NC2CCCC2)c(=O)c2ccccc21)NCCC1=CCCCC1	inactive
COc1cc(/C=C/c2ccc3cccc([N+](=O)[O-])c3n2)ccc1OCC(=O)O	inactive
CCOc1ccc(NC(=O)/C(C#N)=C/c2cn(CC(=O)O)c3ccccc23)cc1	inactive
CC(C)(C)c1nc2scc(-c3cccs3)c2c(=O)o1	inactive
O=C(CSc1nnc(-c2cnccn2)n1Cc1ccco1)Nc1ccc(Br)cc1	inactive
CN(NC(=O)c1c(Cl)cccc1Cl)c1cccc(Cl)n1	inactive
Cc1onc(-c2ccccc2Cl)c1C(=O)NCc1ccc2c(c1)cc(C)n2C	inactive
c1ccc(OCc2nnc(-c3ccccc3)o2)cc1	inactive
CC1(C)CCN2CCC(C)(C)c3c(O)ccc1c32	inactive
CCN(CC)C(=O)Cn1cc(C(=O)C(=O)N2CCN(c3ccccc3)CC2)c2ccccc21	inactive
C#C[C@]1(O)CC[C@H]2[C@@H]3CCC4=C(CCC(=O)C4)[C@H]3CC[C@@]21C	inactive
Cc1ccc(SCc2c(-c3ccccc3)nn(C)c2Cl)cc1	inactive
O=C(N/N=C/c1c(O)n(Cc2ccc(F)cc2)c(=S)[nH]c1=O)c1ccncc1	inactive
COC(=O)Cn1nc(-c2ccccc2)c2ccccc21	inactive
COC(=O)c1c(C(=O)OC)c(C)n(Cc2ccco2)c1C	inactive

Compound	outcome
CCOc1cc(CNCCN(C)C)c(Cl)cc1OCC(=O)NCCc1ccccc1	inactive
CCc1ccc(NC(=O)c2c(Cl)nc(C)c(Cl)c2C)cc1	inactive
O=C(N/N=C/c1c(Cl)cccc1Cl)c1cccc(F)c1	inactive
CCN(CC)C(=O)C1CCCN(c2ccc([N+](=O)[O-])cc2/C=N/NC(=O)c2cccc(O)c2)C1 (stereo unspecified)	inactive
Cc1nn(-c2ccccc2)cc1/C=N/NC(N)=S	inactive
Cc1cc(=O)[nH]c(N/N=C/c2c(O)n(-c3ccccc3)c(=O)c3ccccc23)n1	inactive
COc1ccc(/C=N\NC(=O)c2sc(N)nc2C)cc1OC	inactive
Cc1ccccc1/C=N\NC(=O)c1csnn1	inactive
CCc1ccc(NC(=S)Nc2ccc3[nH]c(=O)[nH]c3c2)cc1	inactive
COc1ccc([N+](=O)[O-])cc1NC(=O)c1ccc(Br)s1	inactive
CCOC(=O)c1c(NC(=O)COC(=O)c2ncc(Cl)c(Cl)c2Cl)sc(C(=O)N(C)C)c1C	inactive
COc1cc(OC)c2ccc(=O)oc2c1C(CC(=O)N1CCN(c2ccccc2)CC1)c1ccc2c(c1)OCO2 (stereo unspecified)	inactive
CCC(C(=O)Nc1ccccc1N1CCCC1)c1ccccc1 (stereo unspecified)	inactive
CCOCC(=O)N1CCN(c2ccc(F)cc2)CC1	inactive
O=C(c1cccc(Cl)c1)N1CCN(Cc2ccccc2F)CC1	inactive
Cc1ccc(CNC(=O)c2ccccc2NC(=O)CSc2nnnn2C)cc1	inactive
Cc1ccc(C)c(NC(=O)COC(=O)c2ccc(S(=O)(=O)N3CCCCC3)cc2)c1	inactive
O=c1[nH]c(C2CCN(S(=O)(=O)c3ccc(S(=O)(=O)NC4CC4)cc3)CC2)nc2c1nnn2Cc1ccc(F)cc1	inactive
